{"source": "PubChem BioAssay AID1508600", "about": "(Functional Genomics Laboratory (NCATS/FGL), 2020)", "note": "Out of some 53,000 sequences screened, about 3,700 (7%) were called active. The sample as a whole holds a higher share of actives than the screen did. Unmarked numbers belong to inactive results.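 Rule for the calls: active = gene knockdowns whose robust z-score for IL-1 alpha signal is at least 2 or at most -2, so actives lie on both sides; inactive = the rest.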"}
{"experiment": "Components of the Cytosolic LPS Sensing Pathway: Gene Identification via Genome-wide siRNA Screen;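 note: robust z of the log signal after scaling to non-targeting control siRNA wells of the plate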", "settings": "RAW264.7 macrophages, IL-1a HTRF, actives lie on both sides, screened at 100 nM (by protocol), cells primed 5 h with Pam3CSK4 first", "procedure,_shortened": "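Knockdown: 100 nM siRNA, 48h, RAW264.7. Stimulation: Pam3CSK4 5 h, then LipidA via TransIT-TKO 24 h. Output: supernatant IL-1a HTRF, negative-control-normalized, log robust z-score; viability by CellTiter-Glo.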"}
{"sequence": "GGCAUCAUAAAGCCAGGCATT against Sybu", "z-score": "-2.42 (active)"}
{"sequence": "GGUACAACUGCUCAUUUUUTT against Rhbdd1", "z-score": -0.0082}
{"sequence": "GUAUCCUUCACAACUGUCUTT against Olfr786", "z-score": -1.66}
{"sequence": "GGACUUCUAGAGAACUUGUTT against 2900092C05Rik", "z-score": -1.7}
{"sequence": "CGACGAACCUGAGUAUAUUTT against Canx", "z-score": -0.0578}
{"sequence": "GGUUGCUUGGAAUUAAAAGTT against Klhl1", "z-score": -1.58}
{"sequence": "GGGAAGUGCAUGCUCAUCUTT against Smarcal1", "z-score": -0.187}
{"sequence": "GGAAAAUACAGCGCGAAUUTT against Nexn", "z-score": 1.4}
{"sequence": "GGAAAAGGCCGAUUUCGUGTT against Dixdc1", "z-score": 0.556}
{"sequence": "GGCCUCUUCACUUAUGUAUTT against Inha", "z-score": -0.22}
{"sequence": "GGAUAGAGUUAAUGAAAAGTT against Poc5", "z-score": 0.827}
{"sequence": "CCUCAAUUGCAUGUGACCUTT against Itgb1bp1", "z-score": "-2.32 (active)"}
{"sequence": "GCAACUCAGCUGUUGUGAGTT against Ifitm2", "z-score": "2.99 (active)"}
{"sequence": "CGCAACAGCUAGGAUUUUUTT against Me1", "z-score": 0.193}
{"sequence": "GGAUGCUGUAACACUUUAUTT against Bcl6", "z-score": "3.31 (active)"}
{"sequence": "GGGUUAAGGUAGUUUCUAATT against 4930579C12Rik", "z-score": 0.613}
{"sequence": "GGCUCCAACAUAGAAAUGATT against Tpbpa", "z-score": 0.38}
{"sequence": "GGAGUGACAAAAAUGUCGGTT against Snx13", "z-score": -0.56}
{"sequence": "GGAAGAGAGCCUCUGCCAATT against Ccnb2", "z-score": "2.28 (active)"}
{"sequence": "GGAGCUUCUUGACCUCGUGTT against Frmd4a", "z-score": 0.184}
{"sequence": "UUGUUAUAGCACUUCCAAATT against Vwa3b", "z-score": "2.12 (active)"}
{"sequence": "GGCAGGCAGAAAGCUUUGUTT against Olfr1054", "z-score": 1.8}
{"sequence": "GGGCCUUCUGAUUUAAAAGTT against Slc43a3", "z-score": -1.01}
{"sequence": "GGACUACCGAACAAGAGAATT against Zfp318", "z-score": 0.241}
{"sequence": "UAGUGAGCAAGGAAUUGGATT against Gm20815", "z-score": -0.238}
{"sequence": "GGUGAUGAUGAUGGGCAACTT against Cdkn2a", "z-score": "2.02 (active)"}
{"sequence": "GCGUGGACGAAUGGAAACATT against Mapk13", "z-score": -0.942}
{"sequence": "GCAGCUACUACACCAACCATT against Dlx2", "z-score": "-2.46 (active)"}
{"sequence": "GGAUCAACUGGUGACACAGTT against Preb", "z-score": -0.00996}
{"sequence": "CCUUAGGUCUAAGUAAUCUTT against Dnase1l1", "z-score": "2.3 (active)"}
{"sequence": "GGUAACUCUCCUUAGCCAGTT against Klk10", "z-score": -0.0493}
{"sequence": "GGAGUCCUUUCGUUCUAUCTT against Rab2a", "z-score": -0.319}
{"sequence": "GGGUUUAGCUCACUGAGUATT against Tm4sf5", "z-score": -1.53}
{"sequence": "GGUAGAUCAGUAAUAGUUATT against Glrb", "z-score": 0.837}
{"sequence": "GGAGCAACUAAUGAAGAAATT against Dnajc22", "z-score": -0.064}
{"sequence": "GGCAUCUAGGAGAACCUCATT against Insig2", "z-score": -1.01}
{"sequence": "GGUCUUUGACAUUUUGAAUTT against Lrrk2", "z-score": -0.295}
{"sequence": "GGAUGAAGAUGGAGACAUGTT against Lmx1b", "z-score": "-2.58 (active)"}
{"sequence": "GGCUUGCUAAAGGAUGGGATT against Coq8b", "z-score": 0.0536}
{"sequence": "ACCAGCACGACAGAUGCUATT against Pla2g12a", "z-score": "3.15 (active)"}
{"sequence": "GGUGGAGUGAUACGAAGAGTT against Radx", "z-score": 1.21}
{"sequence": "UCGAUAGCCUCAAUCAGCATT against Zfp58", "z-score": -1.99}
{"sequence": "GCCAACAGUAACGGUAUUGTT against Patz1", "z-score": "-2.04 (active)"}
{"sequence": "GGUCAACAGUUACAUCGAGTT against Vps33a", "z-score": 0.273}
{"sequence": "CGGCCUUCAUCUGCCUUUUTT against Olfr1222", "z-score": 0.475}
{"sequence": "CCAGCUAAAAAGAUGGUAGTT against Rreb1", "z-score": 0.319}
{"sequence": "GGAGACUCCUUACGGCAAATT against Bnip1", "z-score": 0.227}
{"sequence": "GGUGAUCUUAGAUUUGAUUTT against Qsox2", "z-score": -0.401}
{"sequence": "GGCACAUUAGUAGAACACATT against Sorcs2", "z-score": -0.243}
{"sequence": "GCUGGAGAUGAUUGUCUGATT against Psmd8", "z-score": -1.22}
{"sequence": "GGGCUACUUCCUGACUAAATT against Ube2s", "z-score": -0.505}
{"sequence": "GGUAUUGGUCCAAUUUUUCTT against Gng7", "z-score": 0.187}
{"sequence": "GGACAAGUACAGGUUCCUATT against Vrk3", "z-score": 0.536}
{"sequence": "GGCUCUGAACAGCAUUGACTT against Mdfi", "z-score": -0.521}
{"sequence": "GCGACUACAAGGAUACCCUTT against Krt71", "z-score": 0.169}
{"sequence": "GCAGCCAAGUGGGUAACUUTT against Nicn1", "z-score": 0.474}
{"sequence": "GCAUCAUACCACUGUGUUUTT against Obox1", "z-score": -1}
{"sequence": "GGGAUUAAAAUCCUAUCUUTT against Eva1a", "z-score": 0.857}
{"sequence": "GGCACUGGAAAUAAAACCCTT against S100a14", "z-score": -0.766}
{"sequence": "CGUCUACCCGGAAUUUCAGTT against Sdha", "z-score": -1.42}
{"sequence": "GGAGAAAUAACUGAAAUUCTT against Klhl13", "z-score": -0.816}
{"sequence": "GGAAAUCGAGAGAAAUUCATT against Tead2", "z-score": "2.07 (active)"}
{"sequence": "GACAAAACUCAUUGUUCUUTT against Taf11", "z-score": 1.16}
{"sequence": "GGAAAGAAAAAUCAGAGAATT against Adprhl1", "z-score": -0.866}
{"sequence": "GGCAACUUAGGAGUUAGACTT against Pgam5", "z-score": 0.533}
{"sequence": "GCAGGAACACUGGUUUGAATT against Otud5", "z-score": -0.653}
{"sequence": "GGCACAGAGAUUGAAGAUCTT against Sry", "z-score": "2.04 (active)"}
{"sequence": "CGGAUUAUUGGUUAGAAAUTT against C230013L11Rik", "z-score": 1.26}
{"sequence": "GGAUUUUGACAGUCUGUGUTT against Endou", "z-score": -0.438}
